# KDM5B inhibitor: Primary screen for KDM5B Histone Demethylases FDH-coupled qHTS; KDM5B demethylase, FDH-coupled NADH fluorescence (FDH is formaldehyde dehydrogenase); 220,000 compounds, 2.6% hits; Potency, µM (top dose mostly 57.7 µM), most hits filed as inhibitors; Lysine-specific demethylase 5B (Homo sapiens), Q9UGL1; AID 1347165, 2019; active = well fitted inhibition curve with a large enough effect; note: 0% is about no effect; nearly all actives have a fitted effect of over 70% in size
# Target sequence (Q9UGL1 whole entry, looked up): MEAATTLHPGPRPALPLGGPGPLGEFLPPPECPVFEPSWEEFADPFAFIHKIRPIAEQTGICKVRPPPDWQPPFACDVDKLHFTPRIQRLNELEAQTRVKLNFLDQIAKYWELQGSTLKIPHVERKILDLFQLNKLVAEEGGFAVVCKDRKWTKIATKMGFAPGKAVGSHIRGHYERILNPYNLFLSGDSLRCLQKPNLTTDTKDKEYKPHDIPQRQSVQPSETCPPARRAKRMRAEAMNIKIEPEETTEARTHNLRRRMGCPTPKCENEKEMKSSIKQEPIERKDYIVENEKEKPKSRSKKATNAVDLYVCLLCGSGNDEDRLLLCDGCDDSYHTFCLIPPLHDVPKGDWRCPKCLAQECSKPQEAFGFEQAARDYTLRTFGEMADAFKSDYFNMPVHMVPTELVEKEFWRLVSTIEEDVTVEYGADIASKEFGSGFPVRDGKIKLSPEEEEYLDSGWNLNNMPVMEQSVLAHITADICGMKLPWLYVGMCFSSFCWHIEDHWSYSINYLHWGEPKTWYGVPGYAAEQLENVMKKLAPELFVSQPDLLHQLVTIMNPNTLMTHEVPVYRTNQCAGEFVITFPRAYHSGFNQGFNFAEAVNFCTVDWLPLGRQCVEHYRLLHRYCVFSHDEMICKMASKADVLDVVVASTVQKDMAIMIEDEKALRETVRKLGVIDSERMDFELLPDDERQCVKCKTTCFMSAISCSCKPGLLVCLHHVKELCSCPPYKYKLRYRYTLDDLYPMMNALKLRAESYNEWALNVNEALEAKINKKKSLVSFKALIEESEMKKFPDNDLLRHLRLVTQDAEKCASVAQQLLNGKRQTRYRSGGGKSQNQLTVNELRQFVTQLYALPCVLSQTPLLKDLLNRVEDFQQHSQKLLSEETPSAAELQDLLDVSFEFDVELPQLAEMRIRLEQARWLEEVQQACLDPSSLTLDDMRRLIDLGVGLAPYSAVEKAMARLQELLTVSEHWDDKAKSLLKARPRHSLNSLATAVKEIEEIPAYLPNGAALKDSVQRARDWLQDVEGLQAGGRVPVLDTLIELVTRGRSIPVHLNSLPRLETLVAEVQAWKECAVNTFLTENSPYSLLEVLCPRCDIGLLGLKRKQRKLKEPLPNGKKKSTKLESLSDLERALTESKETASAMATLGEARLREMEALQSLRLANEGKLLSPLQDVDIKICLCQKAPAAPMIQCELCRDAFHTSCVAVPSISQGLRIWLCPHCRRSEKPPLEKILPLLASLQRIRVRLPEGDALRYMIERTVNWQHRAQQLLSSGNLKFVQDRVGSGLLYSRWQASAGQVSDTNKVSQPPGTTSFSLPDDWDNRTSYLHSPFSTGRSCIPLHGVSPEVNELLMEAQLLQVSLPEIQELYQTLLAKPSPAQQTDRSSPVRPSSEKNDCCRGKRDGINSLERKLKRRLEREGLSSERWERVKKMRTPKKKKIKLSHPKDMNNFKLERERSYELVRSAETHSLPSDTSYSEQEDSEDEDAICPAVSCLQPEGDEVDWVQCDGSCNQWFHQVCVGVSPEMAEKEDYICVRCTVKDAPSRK
#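 KDM5BΔAP (200 nM final) in 50 mM HEPES pH 7.5, 0.01% Tween-20 was preincubated 10 min at RT with compound over a concentration range. Substrate mix (H3K4me3 12.5 µM, α-KG 25 µM, Fe²⁺, ascorbate, NAD⁺, FDH) was added, and NADH fluorescence change over 30 min gave dose-response curves.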
# An asterisk follows results filed as active; i = inactive. This excerpt belongs to a sample that is enriched for hits. Potency is the fitted concentration of half-maximal effect.
SMILES,KDM5B inhibitor
CCC1CN(C(=O)c2ccc3nc(-c4ccccc4)cn3c2)CCN1C(C)C (centres undefined),28µM*
CCCCNC(=O)CSc1cc(C)c2cccc(C)c2n1,i
Cc1cccc(N2CCN(C(=O)c3cnc4c(C)cccn4c3=O)CC2C)c1 (centres undefined),i
O=C(N[C@H]1CO[C@H]2[C@@H]1OC[C@@H]2Nc1nccc(-c2cccc(F)c2)n1)c1cccs1,35µM*
Cc1cn2nc(C(=O)N3CCC(C(=O)NCc4ccccn4)CC3)cc2c(=O)[nH]1,i
Cc1cnc2c(S(=O)(=O)N3CCN(CC(C)C)CC3)cccc2c1,i
O=C(NC1CC1)C1CN(c2ccccc2)C(=O)N1 (centres undefined),i
CN1CCN(CCCNc2nc(CO)nc3ccccc23)CC1,i
O=C(NCCc1ccccc1)c1cc(-c2ccc(Cl)cc2)on1,i
CC(C)CCNC(=O)c1cnc2c(c1)N(C(=O)Cc1cn(C)c3ccccc13)CCC2,i
CC1(C)[C@H](Cc2cc(CN3CCN(c4ccccc4)CC3)on2)C[C@@H]1NC(=O)NCc1ccccc1,i
Cc1ccc(C(=O)OCCOc2ccc(C#N)cc2)cc1F,i
CCOc1ccc(NC(=O)C(C)Oc2ccc(F)cc2)c2cccnc12 (centres undefined),i
COc1ccc(OCc2nnc3sc(-c4ccccn4)nn23)cc1,i
Cc1nc2ccccc2n1CC(O)COc1ccccc1F (centres undefined),i
CC(=O)Nc1ccc(S(=O)(=O)N[C@H]2CO[C@H]3[C@@H]2OC[C@@H]3Nc2nccc(-c3cccs3)n2)cc1,25µM*
CN(C)C(=O)c1cccc(C(F)(F)F)c1,i
CCCN1C(=O)CCc2cc(NS(=O)(=O)CC)ccc21,i
Cc1nc2ccccc2c(C)c1CC(=O)NCc1ccc(OCC(F)(F)F)cc1,i
C=CCNc1ccc(C(F)(F)F)cn1,i
O=C1CC2(CCN(S(=O)(=O)c3cccs3)CC2)Oc2ccccc21,18µM*
O=C(NCc1c[nH]c2ncccc12)c1ccc2ccccc2n1,i
COCCCNc1nc(-c2ccccc2O)nc2ccccc12,i
CCCn1c(=O)c2ccccc2n(CC(=O)N(CC)c2cccc(C)c2)c1=O,i
O=C(c1ccsc1)N1CCCC2(C1)Nc1cccnc1NC2=NC1CCCC1 (centres undefined),8.9µM*
SMILES,KDM5B inhibitor
Cc1cc(C)c(CNC(=O)c2cc(-c3ccccc3F)cc3c2OCCN3C)c(=O)[nH]1,32µM*
CS(=O)(=O)c1ccc(S(=O)(=O)N2CCC3(CCCNC3)C2)cc1 (centres undefined),i
COc1cccc(N2C(=O)NC(=NC3CCCCC3)C23CCCN(C(=O)c2ccccc2)C3)c1 (centres undefined),i
COC[C@@H]1CN(C(=O)c2cn3ccccc3n2)C[C@H]1c1nc(C)no1,20µM*
COc1ncc(-c2cc(C(=O)NCc3c(C)cc(C)[nH]c3=O)c3c(c2)N(C(C)C)CCO3)cn1,i
Cc1cc(C)c(NC(=O)CC2(C(=O)O)CCCCC2)c(C)c1,i
COC(=O)CCCNC(=O)[C@@H]1[C@@H](NC(=O)NC2CCCCC2)CCN1C(=O)CC(C)(C)C,i
COCCN1Cc2ccc(NCC(C)C)nc2C(C)(C(=O)NC2CC2)C1 (centres undefined),32µM*
OCC1CN(c2ncccn2)CC12CCN(C1CCSCC1)CC2 (centres undefined),32µM*
CCc1nc2c(c(-c3ccc(Cl)cc3)n1)CCN(Cc1cccnc1)CC2,i
Cn1c(=O)c2c(ncn2Cc2c(F)cccc2Cl)n(C)c1=O,i
COc1cccc(CC(=O)NCc2nnc3c(-c4nc(C)no4)cccn23)c1,18µM*
CC1(COc2cccnc2)COc2ccc(C(=O)NCc3ccc(F)cc3)cc2N1 (centres undefined),32µM*
O=C(c1cc(=O)c2ccccc2o1)N1CCCC1Cc1ccccc1 (centres undefined),i
COc1ccc(C2Cn3nnc(-c4nc(-c5ccccc5OC)no4)c3CO2)cc1 (centres undefined),28µM*
COc1cccc([S+](=O)([O-])N2CCCC(c3nnc4n3C(C(=O)O)CC4)C2)c1 (centres undefined),i
CCn1cc(CN2CCC(c3[nH]ncc3-c3ccccc3C)CC2)cn1,i
O=C(CC1CCN(S(=O)(=O)c2cccnc2)C1)NCc1ccccc1 (centres undefined),i
CS(=O)(=O)c1ccc(CN2CCOC[C@H]2c2ncc(-c3ccncc3)[nH]2)cc1,i
O=C(N[C@@H]1CCN(C(=O)c2ccc3c(c2)OCO3)C[C@H]1O)c1cnccn1,i
COc1ccccc1-c1cn2c(n1)CO[C@@H](CNC(=O)NCc1ccccc1)C2,i
O=C(O)COCC(=O)NCC1CCCO1 (centres undefined),i
Cn1cccc1CN1CCC2(CC1)CN(c1ncccn1)CC2CO (centres undefined),32µM*
CN(Cc1cccnc1)Cc1nc(C2(O)CCN(CC3CCCCC3)CC2)cs1,i
N/C(CN1CCCC1)=N\O,i
SMILES,KDM5B inhibitor
CCCN1C(=O)c2cc(C(=O)NCc3ccc(C)cc3)nn2CC1(C)C(=O)NC1CCCC1 (centres undefined),i
Cc1c(C(=O)N2CCC3(CCCN(C)C3=O)C2)n(C)c2ccc(F)cc12 (centres undefined),i
O=C(CCCc1ccccc1)NCc1nnc2c(-c3nc(C4CC4)no3)cccn12,28µM*
CCc1nc2c(c(-c3ccc(O)cc3)n1)CCN(Cc1cccnc1)CC2,i
COc1ccnc(N2CCN(CC3(O)CCCNC3)CC2)n1 (centres undefined),i
Cc1ccc(S(=O)(=O)Nc2nc3ccccc3nc2Nc2ccc(F)cc2)cc1,i
OCCOCCn1cnc(-c2ccccc2)c1-c1ccc(-n2cccn2)cc1,32µM*
COCC(=O)N1CCc2nc(C)nc(NCc3cc(C)nn3C)c2CC1,i
Cc1cnc(CC2CCN(C(=O)N(C)C)C2)n1Cc1ccccc1 (centres undefined),i
NNc1ccc(Cc2ccc(NN)cc2)cc1,i
CN1[C@@H](CCC(=O)NCc2ccco2)CNC(=O)[C@H]2NCC[C@H]21,i
CC(C)CN(CC(C)C)C(=O)COC(=O)c1c[nH]c2ccccc12,i
CCOc1ccccc1C(=O)NCc1nnc2ccc(-c3ccccc3)nn12,25µM*
O=C(CCc1c[nH]c2ccccc12)NCC(=O)N1CCCCCCNC(=O)CC1c1ccccc1 (centres undefined),i
CNC(=O)c1cc(=O)n(CC(=O)Nc2cccc(C#N)c2)c2ccccc12,i
O=C(Nc1ccc(Br)cc1)c1nc2ccccc2nc1N1CCCCC1,i
C/C(CC12CC3CC(CC(C3)C1)C2)=N\NC(=O)C1CC1,i
COc1ccc(-c2cnc(N)nc2-c2ccc(OCc3ccccc3)cc2O)cc1,i
COc1cccc(C(=O)N2CCC(Oc3ncccc3C(=O)N3CCCCC3)C2)c1OC (centres undefined),i
Cc1c(-c2ccccc2)c(=O)oc2ccc(OS(=O)(=O)c3ccc(F)cc3)cc12,i
COc1ccc(CNC(=O)c2cc3c(N4CCCC4)nc(C)cn3n2)cc1,i
O=C(NC1CCN(Cc2ccccc2)CC1)C1CCc2ncc(-c3ccsc3)n2C1 (centres undefined),i
O=C(NC[C@H]1O[C@@H](CO)[C@@H](O)[C@H]1N1CCN(c2cccc(C(F)(F)F)c2)CC1)c1ccccc1,i
Cc1ccc(S(=O)(=O)N[C@H]2CO[C@H]3[C@@H]2OC[C@@H]3n2nnnc2Oc2ccc(-n3ccnc3)cc2)cc1,i
Cc1cc(NCCc2cnccn2)nc(-c2ccccc2O)n1,i
CN(Cc1ccc(Br)cc1)C(=O)c1cc2ccccc2[nH]1,i
Cc1cc(C(=O)Nc2ccc([C@H]3OCC(=O)N(CC(C)C)[C@@H]3CO)cc2)n(C)n1,i
COc1cccc(-c2nc(N3CCOCC3)cc3c2CN(Cc2ccccc2)C3=O)c1OC,32µM*

# Compound activity from PubChem BioAssay.
